Inconclusive results are not listed. The source made the active and inactive calls. Calls come from the whole dose curve; as a rule, active = well fitted cell-killing curve with a large enough effect; inconclusive = small, poorly fitted or top-dose-only effect, or effect the other way; inactive = flat fitted curve, though single readings scatter.
Experiments:
Assay in all cases: Primary qHTS to identify gynecologic anti-cancer compounds using libraries of approved drugs and bioactive compounds (AID 1345084); note: nearly all actives have a fitted effect of over 55% in size
CAOV3 = conditions: Gynecologic cancer cell panel viability, ATPlite luminescence, 48 h; series mostly up to 57.5 µM
Summary of the method: (§1)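 Cytotoxicity screen measuring ATP content by luciferase luminescence. Each compound is applied at five concentrations for 48 h at 37 C with 5% CO2.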

CASKI = conditions: Gynecologic cancer cell panel viability, ATPlite luminescence, 48 h; series mostly up to 57.5 µM
Summary of the method: as §1

Es-2 = conditions: Gynecologic cancer cell panel viability, ATPlite luminescence, 48 h; series mostly up to 57.5 µM
Summary of the method: as §1

HeLa = conditions: Gynecologic cancer cell panel viability, ATPlite luminescence, 48 h; series mostly up to 57.5 µM
Summary of the method: as §1

Hek293T = conditions: Gynecologic cancer cell panel viability, ATPlite luminescence, 48 h, control line for the selectivity index; series mostly up to 57.5 µM
Summary of the method: as §1

JEG-3 = conditions: Gynecologic cancer cell panel viability, ATPlite luminescence, 48 h; series mostly up to 57.5 µM
Summary of the method: as §1

OV90 = conditions: Gynecologic cancer cell panel viability, ATPlite luminescence, 48 h; series mostly up to 57.5 µM
Summary of the method: as §1

PA-1 = conditions: Gynecologic cancer cell panel viability, ATPlite luminescence, 48 h; series mostly up to 57.5 µM
Summary of the method: as §1

SKOV3 = conditions: Gynecologic cancer cell panel viability, ATPlite luminescence, 48 h; series mostly up to 57.5 µM
Summary of the method: as §1

Tov-21-G = conditions: Gynecologic cancer cell panel viability, ATPlite luminescence, 48 h; series mostly up to 57.5 µM
Summary of the method: as §1

Tov112D = conditions: Gynecologic cancer cell panel viability, ATPlite luminescence, 48 h; series mostly up to 57.5 µM
Summary of the method: as §1
% is set by controls: 0 for no effect and ±100 for the full control effect.

CC(C)(O)C1CC=C(C(=O)OCC2OC(Oc3c(O)cc(C(=O)O)cc3O)C(O)C(O)C2O)CC1 (stereo not drawn)
inactive: Potency (CAOV3) | Potency (CASKI) | Potency (Es-2) | Potency (HeLa) | Potency (Hek293T) | Potency (JEG-3) | Potency (OV90) | Potency (PA-1) | Potency (SKOV3) | Potency (Tov-21-G) | Potency (Tov112D)

C=C[C@H]1[C@H](O[C@@H]2O[C@H](CO)[C@@H](O)[C@H](O)[C@H]2O)OC=C2C(=O)OCC[C@]21O
inactive: Potency (CAOV3) | Potency (CASKI) | Potency (Es-2) | Potency (HeLa) | Potency (Hek293T) | Potency (JEG-3) | Potency (OV90) | Potency (PA-1) | Potency (SKOV3) | Potency (Tov-21-G) | Potency (Tov112D)

Cc1cc(O)c(C(C)C)cc1O[C@@H]1O[C@H](CO)[C@@H](O)[C@H](O)[C@H]1O
inactive: Potency (CAOV3) | Potency (CASKI) | Potency (Es-2) | Potency (HeLa) | Potency (Hek293T) | Potency (JEG-3) | Potency (OV90) | Potency (PA-1) | Potency (SKOV3) | Potency (Tov-21-G) | Potency (Tov112D)

C=CC(C)(CC/C=C(\C)CC/C=C(\C)CC(O)/C=C(\C)C(=O)O)O[C@@H]1O[C@H](CO)[C@@H](O)[C@H](O)[C@H]1O[C@@H]1O[C@H](CO)[C@@H](O)[C@H](O)[C@H]1O (stereo partly drawn)
inactive: Potency (CAOV3) | Potency (CASKI) | Potency (Es-2) | Potency (HeLa) | Potency (Hek293T) | Potency (JEG-3) | Potency (OV90) | Potency (PA-1) | Potency (SKOV3) | Potency (Tov-21-G) | Potency (Tov112D)

CC(C)(O)CNc1nc(Nc2ccnc(C(F)(F)F)c2)nc(-c2cccc(C(F)(F)F)n2)n1
inactive: Potency (CAOV3) | Potency (CASKI) | Potency (Es-2) | Potency (HeLa) | Potency (Hek293T) | Potency (JEG-3) | Potency (OV90) | Potency (PA-1) | Potency (SKOV3) | Potency (Tov-21-G) | Potency (Tov112D)

CC(=O)c1c(C)cc(O[C@@H]2O[C@H](CO)[C@@H](O)[C@H](O)[C@H]2O)cc1O
inactive: Potency (CAOV3) | Potency (CASKI) | Potency (Es-2) | Potency (HeLa) | Potency (Hek293T) | Potency (JEG-3) | Potency (OV90) | Potency (PA-1) | Potency (SKOV3) | Potency (Tov-21-G) | Potency (Tov112D)

O=C(/C=C/c1ccc(O)cc1)OCC1=CC2OC(=O)C3=CO[C@@H](O[C@@H]4O[C@H](CO)[C@@H](O)[C@H](O)[C@H]4O)[C@H]1[C@@H]32 (stereo partly drawn)
inactive: Potency (CAOV3) | Potency (CASKI) | Potency (Es-2) | Potency (HeLa) | Potency (Hek293T) | Potency (JEG-3) | Potency (OV90) | Potency (PA-1) | Potency (SKOV3) | Potency (Tov-21-G) | Potency (Tov112D)

O=C(O)CCc1cccc(O[C@@H]2O[C@H](CO)[C@@H](O)[C@H](O)[C@H]2O)c1O
inactive: Potency (CAOV3) | Potency (CASKI) | Potency (Es-2) | Potency (HeLa) | Potency (Hek293T) | Potency (JEG-3) | Potency (OV90) | Potency (PA-1) | Potency (SKOV3) | Potency (Tov-21-G) | Potency (Tov112D)

C/C(=C/CO)CC[C@@H]1[C@@]2(C)CCC[C@](C)(C(=O)O)C2CC[C@@]1(C)O (stereo partly drawn)
inactive: Potency (CAOV3) | Potency (CASKI) | Potency (Es-2) | Potency (HeLa) | Potency (Hek293T) | Potency (JEG-3) | Potency (OV90) | Potency (PA-1) | Potency (SKOV3) | Potency (Tov-21-G) | Potency (Tov112D)

CCOC(=O)[C@H](CCc1ccccc1)N[C@@H](C)C(=O)N1C2CCCCC2C[C@H]1C(=O)O (stereo partly drawn)
inactive: Potency (CAOV3) | Potency (CASKI) | Potency (Es-2) | Potency (HeLa) | Potency (Hek293T) | Potency (JEG-3) | Potency (OV90) | Potency (PA-1) | Potency (SKOV3) | Potency (Tov-21-G) | Potency (Tov112D)

CCOc1ccc(-c2ccc(Cn3c(CC(C)(C)C(=O)O)c(SC(C)(C)C)c4cc(OCc5ccc(C)cn5)ccc43)cc2)cn1
inactive: Potency (CAOV3) | Potency (CASKI) | Potency (Es-2) | Potency (HeLa) | Potency (Hek293T) | Potency (JEG-3) | Potency (OV90) | Potency (PA-1) | Potency (SKOV3) | Potency (Tov-21-G) | Potency (Tov112D)

CC(CCC1(O)OC2CC3C4CCC5CC(O[C@@H]6O[C@H](CO)[C@@H](O)[C@H](O)[C@H]6O[C@@H]6OC[C@@H](O)[C@H](O)[C@H]6O)C(O)CC5(C)C4CCC3(C)C2C1C)CO[C@@H]1O[C@H](CO)[C@@H](O)[C@H](O)[C@H]1O (stereo partly drawn)
inactive: activity change, negative = cytotoxicity (CAOV3) 10.9% [at 11.6 µM] | activity change, negative = cytotoxicity (CASKI) 14.6% [at 11.6 µM] | activity change, negative = cytotoxicity (Es-2) -0.82% [at 11.6 µM] | activity change, negative = cytotoxicity (HeLa) -1.03% [at 11.6 µM] | activity change, negative = cytotoxicity (Hek293T) -3.21% [at 11.6 µM] | activity change, negative = cytotoxicity (JEG-3) 4.38% [at 11.6 µM] | activity change, negative = cytotoxicity (OV90) -1.54% [at 11.6 µM] | activity change, negative = cytotoxicity (PA-1) 17.2% [at 11.6 µM] | activity change, negative = cytotoxicity (SKOV3) 0% [at 11.6 µM] | activity change, negative = cytotoxicity (Tov-21-G) 0.148% [at 11.6 µM] | activity change, negative = cytotoxicity (Tov112D) 1.16% [at 11.6 µM]

COc1ccccc1[C@@H]1C2=C(CC(C)(C)CC2=O)Nc2n[nH]c(C(F)(F)F)c21
inactive: Potency (CAOV3) | Potency (CASKI) | Potency (Es-2) | Potency (HeLa) | Potency (Hek293T) | Potency (JEG-3) | Potency (OV90) | Potency (PA-1) | Potency (SKOV3) | Potency (Tov-21-G) | Potency (Tov112D)
